Measurements as given in PubChem BioAssay AID1159580 (chemical genetic matrix, 2015).
Values joined by “and” are separate entries in the source; they are usually repeats but may differ in a detail not shown here. Equal entries are not always repeated. About 2,000 (36%) of roughly 5,500 compounds were called active. Another 18% or so got no clear call; they are omitted. No stated cut-off is given here; in the data, active means normalized growth mostly below about 0.91 (no sharp cut-off); inconclusive means no clear call, values can overlap the other calls; inactive means mostly above about 0.92. Some of the results follow.

Test: chemical genetic growth profiling, strain panel (AID 1159580);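 further: tested at 20 µM; growth read once vehicle control cultures reached saturation at 30 °C; 1 = growth at the plate median or of vehicle wells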
Conditions: growth OD

Measured: normalized growth

O=C(O)C1CCCNC1 (stereo unspecified)
inactive: S. cerevisiae deletion strains, locus YJR075W, strain HOC1, stronger effect = lower value 1.01 | S. cerevisiae deletion strains, locus YKL009W, strain mrt4, stronger effect = lower value 1.02 | S. cerevisiae deletion strains, locus YKL068W, stronger effect = lower value 1.01 | S. cerevisiae deletion strains, locus YKL085W, strain MDH1 (second series), stronger effect = lower value 1.01 | S. cerevisiae deletion strains, locus YKL085W, strain MDH1, stronger effect = lower value 1.01 | S. cerevisiae deletion strains, locus YKL160W, strain elf1, stronger effect = lower value 1.01 | S. cerevisiae deletion strains, locus YKL190W, strain CNB1, stronger effect = lower value 1.01 | S. cerevisiae deletion strains, locus YKR001C, strain vps1, stronger effect = lower value 1.01 | S. cerevisiae deletion strains, locus YKR026C, strain gcn3, stronger effect = lower value 1.03 | S. cerevisiae deletion strains, locus YKR091W, strain srl3, stronger effect = lower value 1.01 | S. cerevisiae deletion strains, locus YLL001W, strain dnm1, stronger effect = lower value 1.04 | S. cerevisiae deletion strains, locus YLL026W, stronger effect = lower value 1.01 | S. cerevisiae deletion strains, locus YLL041C, strain sdh2, stronger effect = lower value 1.02 | S. cerevisiae deletion strains, locus YLR027C, strain aat2, stronger effect = lower value 1.02 | S. cerevisiae deletion strains, locus YLR039C, strain RIC1, stronger effect = lower value 1.01 | S. cerevisiae deletion strains, locus YLR058C, strain SHM2, stronger effect = lower value 1.01 | S. cerevisiae deletion strains, locus YLR102C, strain apc9, stronger effect = lower value 1.01 | S. cerevisiae deletion strains, locus YLR113W, strain HOG1, stronger effect = lower value 1.05 | S. cerevisiae deletion strains, locus YLR221C, strain rsa3, stronger effect = lower value 1.01 | S. cerevisiae deletion strains, locus YLR258W, strain gsy2, stronger effect = lower value 1.02 | S. cerevisiae deletion strains, locus YLR262C, strain YPT6 (second series), stronger effect = lower value 1.01 | S. cerevisiae deletion strains, locus YLR262C, strain YPT6, stronger effect = lower value 1.05 | S. cerevisiae deletion strains, locus YLR268W, strain sec22, stronger effect = lower value 1.04 | S. cerevisiae deletion strains, locus YLR320W, strain mms22, stronger effect = lower value 1.02 | S. cerevisiae deletion strains, locus YLR330W, strain CHS5, stronger effect = lower value 1 | S. cerevisiae deletion strains, locus YLR342W, strain FKS1 (second series), stronger effect = lower value 0.997 | S. cerevisiae deletion strains, locus YLR342W, strain FKS1, stronger effect = lower value 1.01 | S. cerevisiae deletion strains, locus YLR357W, strain rsc2, stronger effect = lower value 1.03 | S. cerevisiae deletion strains, locus YLR370C, strain arc18, stronger effect = lower value 1.02 | S. cerevisiae deletion strains, locus YLR371W, strain rom2, stronger effect = lower value 1.03 | S. cerevisiae deletion strains, locus YLR384C, strain iki3, stronger effect = lower value 1.01 | S. cerevisiae deletion strains, locus YLR418C, strain cdc73, stronger effect = lower value 1.05 | S. cerevisiae deletion strains, locus YML016C, strain PPZ1, stronger effect = lower value 1.01 | S. cerevisiae deletion strains, locus YML032C, strain rad52, stronger effect = lower value 1.04 | S. cerevisiae deletion strains, locus YML120C, strain ndi1, stronger effect = lower value 1.01 | S. cerevisiae deletion strains, locus YML124C, strain tub3, stronger effect = lower value 1.01 | S. cerevisiae deletion strains, locus YMR058W, strain fet3, stronger effect = lower value 1.02 | S. cerevisiae deletion strains, locus YMR078C, strain ctf18, stronger effect = lower value 1.03 | S. cerevisiae deletion strains, locus YMR125W, strain sto1, stronger effect = lower value 1.02 | S. cerevisiae deletion strains, locus YMR129W, stronger effect = lower value 1.03 | S. cerevisiae deletion strains, locus YMR205C, strain PFK2, stronger effect = lower value 1.02 | S. cerevisiae deletion strains, locus YMR223W, strain ubp8, stronger effect = lower value 1.02 | S. cerevisiae deletion strains, locus YMR231W, strain pep5, stronger effect = lower value 1.01 | S. cerevisiae deletion strains, locus YMR263W, strain SAP30, stronger effect = lower value 1.01 | S. cerevisiae deletion strains, locus YMR307W, strain GAS1, stronger effect = lower value 0.992 and 0.991 | S. cerevisiae deletion strains, locus YNL067W, strain RPL9B, stronger effect = lower value 1.01 | S. cerevisiae deletion strains, locus YNL071W, strain lat1, stronger effect = lower value 1.02 | S. cerevisiae deletion strains, locus YNL128W, strain TEP1, stronger effect = lower value 1.02 and 0.999 | S. cerevisiae deletion strains, locus YNL153C, strain GIM3, stronger effect = lower value 1.01 and 1.02 | S. cerevisiae deletion strains, locus YNL175C, strain NOP13, stronger effect = lower value 1.02 | S. cerevisiae deletion strains, locus YNL183C, strain NPR1, stronger effect = lower value 0.935 | S. cerevisiae deletion strains, locus YNL197C, strain WHI3, stronger effect = lower value 1.01 | S. cerevisiae deletion strains, locus YNL209W, strain ssb2, stronger effect = lower value 1.02 | S. cerevisiae deletion strains, locus YNL224C, strain SQS1, stronger effect = lower value 1.03 | S. cerevisiae deletion strains, locus YNL233W, strain BNI4, stronger effect = lower value 1.01 | S. cerevisiae deletion strains, locus YNL248C, strain rpa49, stronger effect = lower value 1 | S. cerevisiae deletion strains, locus YNL250W, strain rad50, stronger effect = lower value 1.02 | S. cerevisiae deletion strains, locus YNL271C, strain bni1, stronger effect = lower value 1.02 | S. cerevisiae deletion strains, locus YNL298W, strain CLA4, stronger effect = lower value 1.02 | S. cerevisiae deletion strains, locus YNL307C, strain MCK1, stronger effect = lower value 1.03 | S. cerevisiae deletion strains, locus YNL322C, strain KRE1 (second series), stronger effect = lower value 1.02 | S. cerevisiae deletion strains, locus YNL322C, strain KRE1, stronger effect = lower value 1.01 | S. cerevisiae deletion strains, locus YNR049C, strain mso1, stronger effect = lower value 1.02 | S. cerevisiae deletion strains, locus YNR052C, strain pop2, stronger effect = lower value 1.02 | S. cerevisiae deletion strains, locus YOL006C, strain TOP1, stronger effect = lower value 1.07 | S. cerevisiae deletion strains, locus YOL012C, strain htz1 1.27 | S. cerevisiae deletion strains, locus YOL147C, strain pex11, stronger effect = lower value 1.02 | S. cerevisiae deletion strains, locus YOR001W, strain rrp6, stronger effect = lower value 1.02 | S. cerevisiae deletion strains, locus YOR061W, strain CKA2, stronger effect = lower value 1.01 | S. cerevisiae deletion strains, locus YOR069W, strain VPS5, stronger effect = lower value 1 | S. cerevisiae deletion strains, locus YOR070C, strain gyp1, stronger effect = lower value 1.02 | S. cerevisiae deletion strains, locus YOR080W, strain dia2, stronger effect = lower value 1.02 | S. cerevisiae deletion strains, locus YOR083W, strain WHI5 (second series), stronger effect = lower value 1.02 | S. cerevisiae deletion strains, locus YOR083W, strain WHI5, stronger effect = lower value 1.01 | S. cerevisiae deletion strains, locus YOR106W, strain vam3, stronger effect = lower value 1.01 | S. cerevisiae deletion strains, locus YOR136W, strain idh2, stronger effect = lower value 1.02 | S. cerevisiae deletion strains, locus YOR144C, strain elg1, stronger effect = lower value 1.02 | S. cerevisiae deletion strains, locus YOR184W, strain ser1, stronger effect = lower value 1.04 | S. cerevisiae deletion strains, locus YOR231W, strain MKK1, stronger effect = lower value 0.999 | S. cerevisiae deletion strains, locus YOR265W, strain rbl2, stronger effect = lower value 1.02 | S. cerevisiae deletion strains, locus YOR270C, strain vph1, stronger effect = lower value 1.04 | S. cerevisiae deletion strains, locus YOR290C, strain snf2, stronger effect = lower value 1.02 | S. cerevisiae deletion strains, locus YOR316C, strain cot1, stronger effect = lower value 1.02 | S. cerevisiae deletion strains, locus YPL051W, strain arl3, stronger effect = lower value 1.02 | S. cerevisiae deletion strains, locus YPL055C, strain LGE1, stronger effect = lower value 1.03 | S. cerevisiae deletion strains, locus YPL078C, strain atp4, stronger effect = lower value 1.03 | S. cerevisiae deletion strains, locus YPL106C, strain sse1, stronger effect = lower value 1.01 | S. cerevisiae deletion strains, locus YPL240C, strain hsp82, stronger effect = lower value 1.03 | S. cerevisiae deletion strains, locus YPL241C, strain CIN2, stronger effect = lower value 1.01 and 1 | S. cerevisiae deletion strains, locus YPL256C, strain CLN2, stronger effect = lower value 0.983 | S. cerevisiae deletion strains, locus YPR119W, strain clb2, stronger effect = lower value 1.03 | S. cerevisiae deletion strains, locus YPR141C, strain kar3, stronger effect = lower value 1.02 | S. cerevisiae deletion strains, locus YPR163C, strain tif3, stronger effect = lower value 1.03 | S. cerevisiae deletion strains, locus YPR167C, strain met16, stronger effect = lower value 1.03 | S. cerevisiae deletion strains, strain wtn01, stronger effect = lower value 1.02 | S. cerevisiae strains, strain wild type, stronger effect = lower value 1.01
